Reference: paper PMC7862700, “An all-to-all approach to the identification of sequence-specific readers for epigenetic DNA modifications on cytosine”

How the values were obtained:
Experiment in all cases: DAPPL (digital affinity profiling via proximity ligation, sequencing); 10 mM Tris-HCl pH 7.5, 50 mM NaCl, 1 mM DTT, 4% glycerol, room temperature, 30 min; GST-TFs on glutathione beads, 16-mer random dsDNA library, 0.1% formaldehyde crosslink after washing; high values mean tight binding
Details in all cases: protein: recombinant; tags: N-terminal GST; dsDNA, one strand shown
[1] = molecular target: T1, FLI1 (Homo sapiens, UniProt Q01543 1-452)
T1 sequence: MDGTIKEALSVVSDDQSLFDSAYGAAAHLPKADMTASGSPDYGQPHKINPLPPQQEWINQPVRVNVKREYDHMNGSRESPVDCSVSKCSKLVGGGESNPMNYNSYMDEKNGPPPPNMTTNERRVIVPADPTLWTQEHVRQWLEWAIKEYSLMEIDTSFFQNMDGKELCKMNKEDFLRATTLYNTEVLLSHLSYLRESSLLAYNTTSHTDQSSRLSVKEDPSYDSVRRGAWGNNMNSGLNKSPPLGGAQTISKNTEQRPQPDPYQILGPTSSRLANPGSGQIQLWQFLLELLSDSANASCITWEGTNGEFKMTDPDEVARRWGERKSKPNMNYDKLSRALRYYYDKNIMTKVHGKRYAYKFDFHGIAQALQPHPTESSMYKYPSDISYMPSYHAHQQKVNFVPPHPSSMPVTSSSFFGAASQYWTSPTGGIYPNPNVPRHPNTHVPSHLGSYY
In short: (§1)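 Human transcription factors fused to GST were expressed in yeast, captured on glutathione beads, given DNA barcodes and pooled with a GST-only negative control. Pools were incubated with 200 nmole of a 16-mer random double-stranded DNA library in Tris/NaCl/DTT/glycerol buffer at room temperature for 30 min. They were then washed, crosslinked with 0.1% formaldehyde, proximity-ligated (BsaI/T4 ligase, 1 h, 37 °C), PCR-amplified and sequenced on an Illumina NextSeq500. Binding signal is each 6-mer's read frequency for a factor divided by its frequency for the GST control.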

[2] = molecular target: T2, ELK1 (Homo sapiens, UniProt P19419 1-428)
T2 sequence: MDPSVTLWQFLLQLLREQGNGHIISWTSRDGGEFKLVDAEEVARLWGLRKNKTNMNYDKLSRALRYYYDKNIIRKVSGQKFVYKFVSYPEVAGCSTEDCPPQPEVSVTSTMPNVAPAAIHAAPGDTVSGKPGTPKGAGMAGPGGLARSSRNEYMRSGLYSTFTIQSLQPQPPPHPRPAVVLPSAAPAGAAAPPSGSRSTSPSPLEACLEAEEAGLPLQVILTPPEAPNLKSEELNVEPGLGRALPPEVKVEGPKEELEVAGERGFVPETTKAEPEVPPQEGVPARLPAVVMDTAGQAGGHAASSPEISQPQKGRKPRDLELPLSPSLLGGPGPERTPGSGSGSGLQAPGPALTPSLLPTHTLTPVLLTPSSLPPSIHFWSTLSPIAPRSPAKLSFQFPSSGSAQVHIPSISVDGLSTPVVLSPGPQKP
In short: as §1

[3] = molecular target: T3, GABPA (Homo sapiens, UniProt Q06546 1-454)
T3 sequence: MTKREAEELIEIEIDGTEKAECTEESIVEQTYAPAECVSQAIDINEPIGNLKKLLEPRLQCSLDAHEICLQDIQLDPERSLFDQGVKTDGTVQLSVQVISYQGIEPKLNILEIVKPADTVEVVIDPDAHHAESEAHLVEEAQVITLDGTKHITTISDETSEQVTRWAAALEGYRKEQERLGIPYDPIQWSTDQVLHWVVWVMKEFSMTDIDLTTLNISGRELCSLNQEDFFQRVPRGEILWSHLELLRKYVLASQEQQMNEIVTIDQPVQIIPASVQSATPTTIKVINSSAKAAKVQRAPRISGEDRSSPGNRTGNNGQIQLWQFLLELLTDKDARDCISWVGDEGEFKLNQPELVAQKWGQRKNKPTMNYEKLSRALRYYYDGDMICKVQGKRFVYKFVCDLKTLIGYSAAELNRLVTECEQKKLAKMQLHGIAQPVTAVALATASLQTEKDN
In short: as §1

[4] = molecular target: T4, ERG (Homo sapiens, UniProt P11308 1-479)
T4 sequence: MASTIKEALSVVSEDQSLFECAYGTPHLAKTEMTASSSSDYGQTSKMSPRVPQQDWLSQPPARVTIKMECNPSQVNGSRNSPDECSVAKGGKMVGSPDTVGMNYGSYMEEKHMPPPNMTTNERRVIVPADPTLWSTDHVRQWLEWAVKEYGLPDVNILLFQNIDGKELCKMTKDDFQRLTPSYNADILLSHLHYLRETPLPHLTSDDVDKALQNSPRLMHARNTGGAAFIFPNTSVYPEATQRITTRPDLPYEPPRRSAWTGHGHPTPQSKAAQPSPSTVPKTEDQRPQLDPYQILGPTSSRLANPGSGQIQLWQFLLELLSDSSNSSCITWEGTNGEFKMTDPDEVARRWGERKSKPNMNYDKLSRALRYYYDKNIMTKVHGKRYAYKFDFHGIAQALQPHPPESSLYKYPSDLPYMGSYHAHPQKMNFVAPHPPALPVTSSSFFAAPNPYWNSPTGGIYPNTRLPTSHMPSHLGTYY
In short: as §1

[5] = molecular target: ELF1 (Homo sapiens, UniProt P32519 1-619)
In short: as §1

[6] = molecular target: T5, EHF (Homo sapiens, UniProt Q9NZC4 1-300)
T5 sequence: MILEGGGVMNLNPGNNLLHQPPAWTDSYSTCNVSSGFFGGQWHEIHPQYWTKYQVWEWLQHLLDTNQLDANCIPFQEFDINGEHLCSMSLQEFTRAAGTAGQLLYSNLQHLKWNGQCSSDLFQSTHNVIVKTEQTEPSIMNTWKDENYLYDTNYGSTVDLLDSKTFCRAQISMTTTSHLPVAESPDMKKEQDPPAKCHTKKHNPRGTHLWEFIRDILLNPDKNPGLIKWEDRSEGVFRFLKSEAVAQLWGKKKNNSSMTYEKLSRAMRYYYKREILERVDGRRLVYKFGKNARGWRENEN
In short: as §1

[7] = molecular target: SPI1 (Homo sapiens, UniProt P17947 1-270)
In short: as §1

[8] = molecular target: SPIB (Homo sapiens, UniProt Q01892 1-262)
In short: as §1

[9] = molecular target: T6, ELK3 (Homo sapiens, UniProt P41970 1-407)
T6 sequence: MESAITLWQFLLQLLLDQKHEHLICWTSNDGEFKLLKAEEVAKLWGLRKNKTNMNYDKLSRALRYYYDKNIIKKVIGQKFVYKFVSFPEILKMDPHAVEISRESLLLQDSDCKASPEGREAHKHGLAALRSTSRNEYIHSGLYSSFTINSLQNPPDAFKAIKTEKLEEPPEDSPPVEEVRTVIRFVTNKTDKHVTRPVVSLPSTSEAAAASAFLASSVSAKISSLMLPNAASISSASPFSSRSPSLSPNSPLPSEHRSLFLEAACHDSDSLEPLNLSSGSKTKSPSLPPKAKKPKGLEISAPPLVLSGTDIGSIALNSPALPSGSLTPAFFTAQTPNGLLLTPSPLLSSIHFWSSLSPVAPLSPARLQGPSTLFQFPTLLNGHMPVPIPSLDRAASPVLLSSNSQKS
In short: as §1

[10] = molecular target: T7, FEV (Homo sapiens, UniProt Q99581 1-238)
T7 sequence: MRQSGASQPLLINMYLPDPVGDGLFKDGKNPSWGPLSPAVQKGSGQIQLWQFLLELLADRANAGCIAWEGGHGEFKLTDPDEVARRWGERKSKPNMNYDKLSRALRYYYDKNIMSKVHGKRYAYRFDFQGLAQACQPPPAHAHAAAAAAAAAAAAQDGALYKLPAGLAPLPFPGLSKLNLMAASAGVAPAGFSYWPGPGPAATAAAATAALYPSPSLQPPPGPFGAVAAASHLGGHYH
In short: as §1

[11] = molecular target: ETV5 (Homo sapiens, UniProt P41161 1-510)
In short: as §1

[12] = molecular target: T8, SPIC (Homo sapiens, UniProt Q8N5J4 1-248)
T8 sequence: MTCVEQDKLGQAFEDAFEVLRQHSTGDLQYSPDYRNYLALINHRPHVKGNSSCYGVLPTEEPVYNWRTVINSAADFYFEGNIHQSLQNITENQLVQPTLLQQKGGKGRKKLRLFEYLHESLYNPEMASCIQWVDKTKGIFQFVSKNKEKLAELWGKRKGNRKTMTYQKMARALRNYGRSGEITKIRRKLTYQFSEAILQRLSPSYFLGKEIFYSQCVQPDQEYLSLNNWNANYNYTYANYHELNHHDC
In short: as §1

[13] = molecular target: ELF4 (Homo sapiens, UniProt Q99607 1-663)
In short: as §1

[14] = molecular target: T9, ELK4 (Homo sapiens, UniProt P28324-2 1-405)
T9 sequence: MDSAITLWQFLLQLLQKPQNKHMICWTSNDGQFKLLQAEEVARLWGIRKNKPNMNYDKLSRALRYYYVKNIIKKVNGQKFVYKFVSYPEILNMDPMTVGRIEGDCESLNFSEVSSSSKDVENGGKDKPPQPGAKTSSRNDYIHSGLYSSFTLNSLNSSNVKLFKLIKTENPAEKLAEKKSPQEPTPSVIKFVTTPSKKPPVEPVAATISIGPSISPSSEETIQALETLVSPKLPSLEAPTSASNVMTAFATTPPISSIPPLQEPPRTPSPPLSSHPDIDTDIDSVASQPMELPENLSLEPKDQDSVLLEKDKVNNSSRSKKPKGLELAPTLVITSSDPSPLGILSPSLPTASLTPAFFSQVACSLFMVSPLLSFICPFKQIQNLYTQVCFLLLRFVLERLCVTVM
In short: as §1

[15] = molecular target: T10, ETV2 (Homo sapiens, UniProt O00321 1-342)
T10 sequence: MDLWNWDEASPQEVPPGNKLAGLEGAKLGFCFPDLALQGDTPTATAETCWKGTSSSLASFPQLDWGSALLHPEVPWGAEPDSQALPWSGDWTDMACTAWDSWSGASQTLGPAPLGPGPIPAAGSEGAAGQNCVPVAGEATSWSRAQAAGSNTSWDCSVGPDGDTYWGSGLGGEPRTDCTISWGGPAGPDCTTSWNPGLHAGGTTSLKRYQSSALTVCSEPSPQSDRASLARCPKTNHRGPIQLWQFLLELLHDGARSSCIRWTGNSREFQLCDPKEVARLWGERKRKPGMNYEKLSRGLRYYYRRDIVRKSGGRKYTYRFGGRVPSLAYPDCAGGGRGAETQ
In short: as §1

[16] = molecular target: T11, ELF3 (Homo sapiens, UniProt P78545 1-371)
T11 sequence: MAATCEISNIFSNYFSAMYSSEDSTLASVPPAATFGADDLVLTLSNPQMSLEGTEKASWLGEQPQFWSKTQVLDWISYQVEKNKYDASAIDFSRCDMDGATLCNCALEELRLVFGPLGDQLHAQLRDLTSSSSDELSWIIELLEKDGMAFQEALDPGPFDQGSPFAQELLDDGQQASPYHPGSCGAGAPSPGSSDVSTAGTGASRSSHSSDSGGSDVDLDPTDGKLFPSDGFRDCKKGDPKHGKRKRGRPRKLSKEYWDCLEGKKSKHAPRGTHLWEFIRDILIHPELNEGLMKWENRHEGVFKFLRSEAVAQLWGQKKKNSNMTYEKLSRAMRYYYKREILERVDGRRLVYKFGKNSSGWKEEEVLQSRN
In short: as §1

[17] = molecular target: ETV1 (Homo sapiens, UniProt P50549 1-477)
In short: as §1

Chain of ELF1 (P32519 whole entry): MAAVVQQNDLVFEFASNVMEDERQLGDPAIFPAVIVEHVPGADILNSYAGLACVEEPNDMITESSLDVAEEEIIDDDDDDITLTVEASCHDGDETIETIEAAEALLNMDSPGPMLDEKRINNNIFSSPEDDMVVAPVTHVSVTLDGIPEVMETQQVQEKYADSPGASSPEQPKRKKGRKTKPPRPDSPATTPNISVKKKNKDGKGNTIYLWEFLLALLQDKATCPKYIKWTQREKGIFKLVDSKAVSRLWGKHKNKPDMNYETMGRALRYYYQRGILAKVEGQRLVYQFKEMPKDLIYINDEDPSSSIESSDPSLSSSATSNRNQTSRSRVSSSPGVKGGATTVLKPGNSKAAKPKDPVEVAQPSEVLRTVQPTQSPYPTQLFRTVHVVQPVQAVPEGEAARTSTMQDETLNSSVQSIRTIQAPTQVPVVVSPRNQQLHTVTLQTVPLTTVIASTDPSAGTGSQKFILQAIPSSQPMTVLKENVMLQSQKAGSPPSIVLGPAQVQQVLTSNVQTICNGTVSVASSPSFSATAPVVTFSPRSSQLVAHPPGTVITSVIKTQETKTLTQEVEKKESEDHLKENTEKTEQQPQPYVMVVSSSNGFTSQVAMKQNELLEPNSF
Chain of ETV5 (P41161 whole entry): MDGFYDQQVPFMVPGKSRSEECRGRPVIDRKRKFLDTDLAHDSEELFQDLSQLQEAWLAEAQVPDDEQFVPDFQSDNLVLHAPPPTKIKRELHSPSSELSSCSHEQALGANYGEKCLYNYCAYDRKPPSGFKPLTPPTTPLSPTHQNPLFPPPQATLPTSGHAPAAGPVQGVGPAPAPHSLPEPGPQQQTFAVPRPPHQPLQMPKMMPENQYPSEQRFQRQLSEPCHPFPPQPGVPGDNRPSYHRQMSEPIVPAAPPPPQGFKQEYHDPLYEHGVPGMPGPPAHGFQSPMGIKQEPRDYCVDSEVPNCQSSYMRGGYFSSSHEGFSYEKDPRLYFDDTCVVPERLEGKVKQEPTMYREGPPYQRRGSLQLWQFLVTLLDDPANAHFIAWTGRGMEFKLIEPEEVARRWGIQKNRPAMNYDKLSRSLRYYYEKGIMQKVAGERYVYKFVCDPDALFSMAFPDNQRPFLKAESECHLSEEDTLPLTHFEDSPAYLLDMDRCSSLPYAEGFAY
Chain of SPIB (Q01892 whole entry): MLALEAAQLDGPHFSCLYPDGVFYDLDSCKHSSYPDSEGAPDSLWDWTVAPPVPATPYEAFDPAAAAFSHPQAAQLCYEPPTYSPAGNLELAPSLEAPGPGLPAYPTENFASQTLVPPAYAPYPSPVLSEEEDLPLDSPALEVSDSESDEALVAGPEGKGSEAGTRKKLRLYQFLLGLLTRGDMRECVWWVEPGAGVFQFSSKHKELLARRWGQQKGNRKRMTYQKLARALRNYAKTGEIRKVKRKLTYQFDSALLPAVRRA
Chain of ETV1 (P50549 whole entry): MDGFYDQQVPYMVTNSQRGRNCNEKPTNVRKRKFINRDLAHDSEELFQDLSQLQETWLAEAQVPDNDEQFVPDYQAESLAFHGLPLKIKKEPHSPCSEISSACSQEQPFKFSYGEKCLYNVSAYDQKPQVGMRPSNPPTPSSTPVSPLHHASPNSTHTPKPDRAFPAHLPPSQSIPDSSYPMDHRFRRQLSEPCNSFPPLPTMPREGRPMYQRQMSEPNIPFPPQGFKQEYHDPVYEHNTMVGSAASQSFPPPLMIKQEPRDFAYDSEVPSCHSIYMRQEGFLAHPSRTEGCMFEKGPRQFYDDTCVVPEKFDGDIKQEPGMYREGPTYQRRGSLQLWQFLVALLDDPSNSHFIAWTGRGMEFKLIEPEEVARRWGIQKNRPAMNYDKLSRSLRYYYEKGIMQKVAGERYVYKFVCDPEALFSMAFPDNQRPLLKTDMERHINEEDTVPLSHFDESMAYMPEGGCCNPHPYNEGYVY
Chain of ELF4 (Q99607 whole entry): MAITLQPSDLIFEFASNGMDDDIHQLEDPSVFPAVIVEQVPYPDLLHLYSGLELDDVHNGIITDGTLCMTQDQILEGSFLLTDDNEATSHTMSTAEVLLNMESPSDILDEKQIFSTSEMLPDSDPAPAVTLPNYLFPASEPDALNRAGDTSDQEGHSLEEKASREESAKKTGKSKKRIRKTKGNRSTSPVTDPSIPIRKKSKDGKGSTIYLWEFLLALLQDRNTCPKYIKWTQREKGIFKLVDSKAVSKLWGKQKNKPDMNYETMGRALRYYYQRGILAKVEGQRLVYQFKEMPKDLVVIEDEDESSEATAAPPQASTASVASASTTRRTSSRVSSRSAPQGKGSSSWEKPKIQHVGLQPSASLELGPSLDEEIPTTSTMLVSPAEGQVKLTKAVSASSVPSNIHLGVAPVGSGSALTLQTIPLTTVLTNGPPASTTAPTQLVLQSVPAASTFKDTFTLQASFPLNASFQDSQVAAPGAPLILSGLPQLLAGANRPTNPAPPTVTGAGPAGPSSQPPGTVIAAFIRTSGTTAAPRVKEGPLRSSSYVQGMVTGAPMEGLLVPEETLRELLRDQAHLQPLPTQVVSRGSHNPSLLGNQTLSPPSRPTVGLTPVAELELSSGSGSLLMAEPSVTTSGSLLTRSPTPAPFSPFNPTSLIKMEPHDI

| Sequence | binding signal [1] | binding signal [2] | binding signal [3] | binding signal [4] | binding signal [5] | binding signal [6] | binding signal [7] | binding signal [8] | binding signal [9] | binding signal [10] | binding signal [11] | binding signal [12] | binding signal [13] | binding signal [14] | binding signal [15] | binding signal [16] | binding signal [17] |
| --- | --- | --- | --- | --- | --- | --- | --- | --- | --- | --- | --- | --- | --- | --- | --- | --- | --- |
| TGGTGT | 1.28 fold enrichment (6-mer frequency, TF over GST control) | 1.18 fold enrichment (6-mer frequency, TF over GST control) | 1.35 fold enrichment (6-mer frequency, TF over GST control) | 1.33 fold enrichment (6-mer frequency, TF over GST control) | 1.33 fold enrichment (6-mer frequency, TF over GST control) | 1.31 fold enrichment (6-mer frequency, TF over GST control) | 1.23 fold enrichment (6-mer frequency, TF over GST control) | 1.18 fold enrichment (6-mer frequency, TF over GST control) | 1.4 fold enrichment (6-mer frequency, TF over GST control) | 1.14 fold enrichment (6-mer frequency, TF over GST control) | 1.26 fold enrichment (6-mer frequency, TF over GST control) | 1.09 fold enrichment (6-mer frequency, TF over GST control) | 1.34 fold enrichment (6-mer frequency, TF over GST control) | 1.31 fold enrichment (6-mer frequency, TF over GST control) | 1.45 fold enrichment (6-mer frequency, TF over GST control) | 1.25 fold enrichment (6-mer frequency, TF over GST control) | 1.2 fold enrichment (6-mer frequency, TF over GST control) |
| TGCGAC | 1.2 fold enrichment (6-mer frequency, TF over GST control) | 1.25 fold enrichment (6-mer frequency, TF over GST control) | 1.21 fold enrichment (6-mer frequency, TF over GST control) | 1.26 fold enrichment (6-mer frequency, TF over GST control) | 1.22 fold enrichment (6-mer frequency, TF over GST control) | 1.13 fold enrichment (6-mer frequency, TF over GST control) | 1.24 fold enrichment (6-mer frequency, TF over GST control) | 1.27 fold enrichment (6-mer frequency, TF over GST control) | 1.16 fold enrichment (6-mer frequency, TF over GST control) | 1.24 fold enrichment (6-mer frequency, TF over GST control) | 1.24 fold enrichment (6-mer frequency, TF over GST control) | 1.3 fold enrichment (6-mer frequency, TF over GST control) | 1.27 fold enrichment (6-mer frequency, TF over GST control) | 1.25 fold enrichment (6-mer frequency, TF over GST control) | 1.33 fold enrichment (6-mer frequency, TF over GST control) | 1.32 fold enrichment (6-mer frequency, TF over GST control) | 1.18 fold enrichment (6-mer frequency, TF over GST control) |
